Screen size: about 44,000 compounds; fewer than 10 were called active. Not shown: some 2% with an inconclusive outcome. The call rests on the fitted dose curve; in most records, active means well fitted curve in the direction sought with a large enough effect; inconclusive means small, poorly fitted or top-dose-only effect, or another doubt; inactive means no such curve, though single readings can be large or run the other way. A selection follows.

Galactokinase (Homo sapiens), sequence (P51570 whole entry, looked up): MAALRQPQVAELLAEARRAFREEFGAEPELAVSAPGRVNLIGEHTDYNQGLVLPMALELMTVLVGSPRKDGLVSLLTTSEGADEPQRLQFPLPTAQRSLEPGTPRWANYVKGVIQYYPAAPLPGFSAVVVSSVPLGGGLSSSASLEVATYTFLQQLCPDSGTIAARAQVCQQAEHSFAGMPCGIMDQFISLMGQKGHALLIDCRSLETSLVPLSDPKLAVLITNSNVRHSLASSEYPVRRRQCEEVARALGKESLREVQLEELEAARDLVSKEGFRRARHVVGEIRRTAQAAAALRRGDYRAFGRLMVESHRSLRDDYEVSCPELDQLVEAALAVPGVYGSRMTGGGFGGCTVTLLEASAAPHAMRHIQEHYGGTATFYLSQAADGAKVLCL

The assay has as its target Galactokinase (Homo sapiens) (UniProt P51570). As to the kind of experiment: qHTS Assay for Inhibitors of Human Galactokinase (GALK): NCGC Sytravon Library Screen. The note with it: recombinant GALK, Kinase-Glo ATP luminescence, 1 h; series mostly up to 57.5 µM. The source says: Inherited deficiency of galactose-1-phosphate uridyltransferase (GALT) can result in a potentially lethal disorder called Classic Galactosemia (OMIM 230400). Several lines of evidence indicate that an elevated level of galactose-1-phosphate (gal-1-p), the product of galactokinase (GALK), is a major, if not sole, pathogenic mechanism in patients with classic galactosemia. Therefore, finding inhibitors of GALK is a potential novel therapy for this inherent metabolic disease and is the long term goal of this project. This screen is run against the NCGC Sytravon compound library collection. GALK (provided by Kent Lai) was assayed using ATP and D-(+)-Galactose (Sigma-Aldrich cat# G0750) as substrates. Promega Kinase-Glo Plus technology was used to detect kinase activity. Reactions with and without GALK were used as negative and positive controls together with Protein Tyrosine Phosphatase CD45 inhibitor (EMD Bioscience cat# 540215) which is shown to inhibit GALK activity. Decrease in activity corresponds to inhibition of the enzyme is the desired outcome for this assay. NIH Molecular Libraries Probe Production Network [MLPCN] NIH Chemical Genomics Center [NCGC] Grant: R03 MH085689-01 PI Name: Kent Lai Ph.D., University of Utah
NCGC Assay Protocol Summary: Three uL/well of ATP-buffer solution (35 uM ATP, 20mM HEPES pH8.0, 5 mM MgCl2, 60 mM NaCl, 1 mM DTT, 0.01% BSA final concentration) was dispensed into 1536-well, assay plates (Greiner, solid white medium-binding plates) with Aurora Discovery BioRAPTR Flying Reagent Dispenser (FRD; Beckton-Dickenson). Compound solution (23 nL) was transferred to the assay plate using the Kalypsys 1536-pin tool. One uL/well GALK-galactose solution (5 nM GALK, 100 uM galactose, 20 mM HEPES pH8.0, 5 mM MgCl2, 60 mM NaCl, 1 mM DTT, 0.01% BSA final concentration) was then added using the FRD yielding a total kinase reaction volume of 4 uL/ well. After 1 hour of room temperature incubation, 4 uL Kinase-Glo Plus reagent was added for a final assay volume of 8 uL/ well. Luminescence was detected with the ViewLux plate reader (Perkin Elmer, Waltham, MA) after 10 min incubation using a 1 sec exposure time and 2x binning.
On the technique in general: In qHTS, concentration-response curves come from the screen itself.
Turning to `CCc1nc(-c2cc(S(=O)(=O)N3CCN(c4ccc(OC)cc4)CC3)ccc2OC)no1`, the outcome was inactive.
Consider `Cc1ccc(NC(=O)Cn2c(=O)n(-c3ccccc3)c(=O)c3c4c(sc32)CCCC4)cc1`, for which the result was inactive.
In the case of `COc1cccc(CNC(=O)CN2C(=O)CCc3cc(S(=O)(=O)N4CCOCC4)ccc32)c1`, the outcome was inactive.
Regarding `C#CCOc1ccc(C2CC(=O)Nc3c2c(C)nn3-c2nc(C)cc(C)n2)cc1` (stereo not given), the outcome was inactive.
On to `Cc1cccc(NC(c2cccc(F)c2)c2ccc3ccc(C)nc3c2O)n1` (stereo not given), for which the result was inactive.
Regarding `O=C(CCS(=O)(=O)c1cc(Br)cc2c1N(C(=O)C1CC1)CC2)Nc1ccc(Br)cc1F`, the outcome was inactive.
In the case of `CCOC(=O)c1ccc(N2C(=O)c3n[nH]c(-c4ccco4)c3C2c2ccc(O)cc2)cc1` (stereo not given), the outcome was inactive.
Regarding `O=C(CC1Oc2ccc(Cl)cc2NC1=O)NCc1ccccc1` (stereo not given), the outcome was inactive.
Turning to `COc1ccc(-n2c(C)nc3c(cnn3-c3ccc(F)cc3)c2=O)cc1`, the outcome was inactive.
In the case of `COc1ccc(CCN2C(=O)N(c3cccc(OC)c3)C(=O)C2CC(=O)Nc2ccccc2)cc1` (stereo not given), the result was inactive.
In the case of `COc1ccc(CCNC(=O)CCc2c(C)nc3c(c(C)nn3-c3ccc(C)c(C)c3)c2C)c(OC)c1OC`, the result was inactive.
Regarding `O=C1CCCc2cc(S(=O)(=O)N3CCCC(C(=O)NCc4ccccc4)C3)ccc2N1` (stereo not given), the outcome was inactive.
`COc1ccccc1NC(=O)CSc1oc(-c2ccco2)nc1S(=O)(=O)c1ccc(Br)cc1`: the outcome was inactive.
Consider `O=C(CSc1cn(CC(=O)N2CCOCC2)c2ccccc12)Nc1ccccc1`, for which the result was inactive.
As to `CCCNc1ncnc2c1c(-c1ccccc1)cn2-c1ccc(OCC)cc1`, the result was inactive.
The entry for `COc1cccc(CNC(=O)c2ccc3c(c2)sc2nc(-c4cccc(OC)c4)cn23)c1` is “inactive”; for `COc1ccc(NC(=O)N2CCCn3nc(C)cc32)cc1OC` it is “inactive”; for `CC(C)c1ccc(NC(=O)Cn2c3ncccc3c(=O)n2-c2ccccc2)cc1` it is “inactive”.
In the case of `Cc1cn(C)c(CC(=O)NCc2ccc(Cl)cc2)c1C(=O)O` it was “inactive”; in that of `O=C(NCc1ccccc1)C1CCN(S(=O)(=O)c2ccc3[nH]c(=O)ccc3c2)CC1`, “inactive”.
For `Cc1cc(C)c(NC(=O)CCc2c(C)nc3c(c(C)nn3C(C)(C)C)c2C)c(C)c1`, the outcome was inactive.
`CCOC(=O)c1ccc(NC(=O)CSc2nc3c([nH]c4ccccc43)c(=O)n2C)cc1`: the result was inactive.
As for `COc1cccc(NC(=O)c2csnn2)c1`, the result was inactive.
On to `CCc1nc2c(cnn2-c2ccc(C)cc2)c(=O)n1-c1ccc(C)cc1`, for which the outcome was inactive.
In the case of `CCC1(C)CC(=O)c2c(ccc3oc(C(=O)Nc4ccc(C(C)=O)cc4)c(C)c23)O1` (stereo not given) it was “inactive”.
For `COc1ccc2oc(-c3ccc(C)c(NC(=O)c4sc5ccccc5c4Cl)c3)nc2c1`, the result was inactive.
For `CCOC(=O)Cn1c(=O)n(-c2ccccc2OC)c2nc(-c3cccc(F)c3)nc(C(N)=O)c21`, the outcome was inactive.
In the case of `Cc1ccc(NC(=O)c2cn3c4c(ccc(Cl)c4c2=O)OC(C)C3)cc1C` (stereo not given), the result was inactive.
With `CCCCS(=O)(=O)c1oc(-c2cccs2)nc1S(=O)(=O)c1ccccc1`, the result was inactive.
Regarding `O=C(CSc1ncc(CO)n1Cc1ccc(F)cc1)NCc1ccco1`, the result was inactive.
The entry for `CNc1ccc(-c2nc(-c3ccccc3C)no2)cc1[N+](=O)[O-]` is “inactive”; for `CCc1ccccc1NC(=O)Cn1c(=O)n(-c2cccc(C)c2)c(=O)c2c1c1cc(OC)ccc1n2C` it is “inactive”.
In the case of `CCOC(=O)c1c(S(=O)(=O)N2CCCC(C(=O)NCc3cccc(C)c3)C2)c(C)n(C)c1C` (stereo not given) it was “inactive”.
Take `CCOc1ccccc1NC(=O)c1ccc2c(c1)CCN2S(=O)(=O)c1ccc(C)cc1`: the result was inactive.
`CCOc1ccc(CNC(=O)C2CCN(c3nnc(-n4cccc4CNc4ccc(C)cc4)s3)CC2)cc1OC`: the outcome was inactive.
Consider `CCN1C(=O)c2ccccc2Sc2ccc(NC(=O)Cc3ccc(OC)cc3)cc21`, for which the outcome was inactive.
In the case of `Cc1ccc(C)c(S(=O)(=O)c2nnn3c2nc(N2CCOCC2)c2sccc23)c1` it was “inactive”; in that of `Cc1ccc(NC(=O)C2CCN(S(=O)(=O)c3cc(-c4noc(C)n4)ccc3C)CC2)c(C)c1`, “inactive”; in that of `CCCC(=O)Nc1ccc2oc(-c3ccc(O)c(Br)c3)nc2c1`, “inactive”.
The entry for `O=S(=O)(c1ccc(C2CCCCC2)cc1)N1CCN(c2ccc(Cl)c(Cl)c2)CC1` is “inactive”; for `COc1ccc(-c2nn(CC(=O)NC3CCCC3)c3c2cnc2ccc(F)cc23)cc1` it is “inactive”.
The entry for `Cc1ccc2oc(=O)c3cnn(CC(=O)NCc4ccccc4Cl)c3c2c1` is “inactive”; for `Cc1ccc(CN(C(=O)COc2ccc(Cl)cc2C)C2CCS(=O)(=O)C2)o1` (stereo not given) it is “inactive”; for `CCN(CCCNC(=O)c1cc(Nc2ccc(OC)cc2)nc2ccccc12)c1cccc(C)c1` it is “inactive”.
For the compound `Cc1c(C)n(Cc2ccc(Cl)cc2)c2ccc(C(=O)N3CCN(c4ccccc4F)CC3)cc12`, the outcome was inactive.
Turning to `Cc1ccc(OCCSc2nc3ccc(NC(=O)COc4ccc(C)cc4)cc3s2)cc1`, the result was inactive.
In the case of `CCSc1nnc(NC(=O)c2cc(=O)c3cc(C)c(C)cc3o2)s1` it was “inactive”.
Take `O=C(CS(=O)(=O)c1cccc2nsnc12)N1CCN(c2cccc(Cl)c2)CC1`: the result was inactive.
In the case of `Cc1nc2ccn(Cc3cccnc3)c(=O)c2cc1C(=O)N1CCN(c2ccccc2F)CC1` it was “inactive”.
For `O=C(CSc1nc2nccnc2c(=O)n1CCc1c[nH]c2ccccc12)Nc1ccccc1F`, the result was inactive.
For the compound `CCn1cc(C(=O)OCC(=O)Nc2cc(C)cc(C)c2)c(=O)c2ccc(C)nc21`, the outcome was inactive.
As to `CCN1CCN(Cc2c(O)ccc3oc(C)c(C(=O)Nc4ccc(C)cc4C)c23)CC1`, the outcome was inactive.
With `CC1CCCN(c2csc3ccc(F)cc3c2=O)C1` (stereo not given), the outcome was inactive.
As for `Cc1ccccc1CNC(=O)c1cccc(NC(=O)c2nsc3ccccc23)c1`, the outcome was inactive.
On to `CN(Cc1ccco1)S(=O)(=O)c1nnc(NC(=O)c2ccccc2)s1`, for which the outcome was inactive.
For the compound `Cc1ccc(F)cc1S(=O)(=O)N1CCC(c2nc3ccccc3s2)CC1`, the result was inactive.
As to `CCn1c2ccccc2c2cc(CN3CCN(Cc4cccc(Cl)c4)CC3)ccc21`, the outcome was inactive.
With `CN(Cc1ccccc1)S(=O)(=O)c1ccc(F)c(C(=O)Nc2cccc(Cl)c2Cl)c1`, the result was inactive.
For the compound `O=C(Nc1cccc2cccnc12)c1cccc2c(Br)cccc12`, the outcome was inactive.
Take `CCOc1ccc(NC(=O)c2cc3c(=O)n(Cc4cccs4)ccc3nc2C)cc1`: the result was inactive.
Turning to `CCOc1ccccc1NC(=O)CN1CCCN(Cc2cccc(Cl)c2)S1(=O)=O`, the result was inactive.
Take `CCOCCCNC(=O)c1c(NC(=O)Cc2coc3ccc(C)cc23)sc2c1CCC2`: the outcome was inactive.
For the compound `CCc1nn(CCCC(=O)NCc2ccc(C)cc2)c(=O)c2cc3occc3n12`, the result was inactive.
Take `CCOc1ccc(N(Cc2ccccc2)C(=O)c2nc(S(C)(=O)=O)ncc2Cl)cc1`: the result was inactive.
Consider `CCCN(CCC)C(=O)Cn1c(=O)n(-c2ccc(Cl)cc2)c(=O)c2c3c(sc21)CCCCC3`, for which the outcome was inactive.
Consider `Cc1ccc(Cl)cc1NC(=O)CSc1nccn1C`, for which the outcome was inactive.
Consider `CCN(CC)S(=O)(=O)c1ccc2c(c1)c(=O)c(C(=O)N1CCN(c3cccc(Cl)c3)CC1)cn2C`, for which the outcome was inactive.
On to `COc1ccc(CCNC(=O)CCCCn2c(=O)c3ccccc3n(Cc3ccccc3)c2=O)cc1OC`, for which the result was inactive.
In the case of `O=C(NCCc1ccc(Cl)cc1)c1ccc2nc(CCc3ccccc3)oc2c1` it was “inactive”.
`Cc1oc2ncn(CC(C)C)c(=O)c2c1C(=O)N1CCN(c2ccccc2F)CC1`: the result was inactive.
For the compound `CCCNC(=O)c1ccc(Cn2c(SCC(N)=O)nc3ccccc3c2=O)cc1`, the outcome was inactive.
For `CCOC(=O)c1cc(NC(=O)c2ccc(F)cc2)c(=O)n2c1oc1ccccc12`, the result was inactive.
Consider `COc1ccc(-n2c(=O)c3c(c4cc(OC)ccc4n3C)n(Cc3cccc(C)c3)c2=O)cc1`, for which the outcome was inactive.
Take `Cc1cccc(N2CCN(c3c(CN4CCCC4)c(=O)oc4ccccc34)CC2)c1C`: the result was inactive.
The entry for `O=C(Nc1nnc(S(=O)(=O)N2CCCc3ccccc32)s1)c1cccc(F)c1` is “inactive”; for `CC(C)c1ccc(NC(=O)CN(C)S(=O)(=O)c2ccc3c(c2)c(=O)n(C)c(=O)n3C)cc1` it is “inactive”.
Take `Cc1ccccc1CN1CCC(CNC(=O)c2c(C)oc3ncnc(N4CCCCC4)c23)CC1`: the result was inactive.
As for `CCOc1ccc(CNC(=O)C2CCCN(S(=O)(=O)N(CC)c3ccc(OCC)cc3)C2)cc1` (stereo not given), the outcome was inactive.
In the case of `COC(=O)c1ccccc1NC(=O)C(Cc1ccccc1)N1Cc2ccccc2C1=O` (stereo not given), the result was inactive.
Consider `O=C(NCCc1csc(-c2ccc(C(F)(F)F)cc2)n1)C(=O)Nc1ccc(F)c(Cl)c1`, for which the result was inactive.
In the case of `Cc1oc2ccc(O)c(CN3CCC(C)CC3)c2c1C(=O)Nc1ccccc1` it was “inactive”.
With `O=C(CC(c1cccs1)N1Cc2ccccc2C1=O)Nc1ccc(F)c(F)c1` (stereo not given), the result was inactive.
The entry for `COc1ccccc1NC(=O)Cn1cnc2ccc(S(=O)(=O)N3CCC(C)CC3)cc2c1=O` is “inactive”.
Consider `CCc1cccc(-n2nnc(-c3nsc(NC(=O)c4ccc(C)cc4)n3)c2C)c1`, for which the result was inactive.
For the compound `Cc1cccc(-n2ccnc2SCC(=O)Nc2cc(C(F)(F)F)ccc2Cl)c1`, the result was inactive.
As to `COc1ccc(-c2nc3scc(CCNS(=O)(=O)c4cc(F)ccc4OC)n3n2)cc1OC`, the result was inactive.
In the case of `C=Cc1ccc(Cn2c(C(=O)O)c(CNC3CCCC3)c3ccc(C)cc32)cc1` it was “inactive”; in that of `CCS(=O)(=O)N1CCC(n2c(C)nc3cccnc32)CC1`, “inactive”.
Turning to `Cc1ccc(C(=O)CSc2nc(-c3ccccc3)nc3c2CCCC3)c(C)c1`, the result was inactive.
As to `Cc1ccc(C(=O)NCCSc2c(C)[nH]c3ccccc23)cc1C`, the outcome was inactive.
As for `COc1ccc(CCNC(=O)c2c3c(nc4ccccc24)C(=O)N(C2CCCCC2)C3)cc1OC`, the result was inactive.
With `Cc1ccc(CNC(=O)c2ccc(CS(=O)Cc3cccc(Cl)c3)o2)cc1` (stereo not given), the result was inactive.
In the case of `CC1Cc2cc(S(=O)(=O)CCC(=O)Nc3ccc(F)c(Cl)c3)ccc2N1C(=O)C1CC1` (stereo not given) it was “inactive”.
Consider `CCCN1CCN(CCCNC(=O)c2cnn(-c3ccc(C)cc3)c2-n2cccc2)CC1`, for which the result was inactive.
In the case of `Cn1c(=O)c2c(SCC(=O)NCC3CCCO3)nc(-c3ccccc3F)nc2n(C)c1=O` (stereo not given), the result was inactive.

The record behind these values is PubChem BioAssay AID1347072 (National Center for Advancing Translational Sciences (NCATS), 2019).
